For this experiment, the system named is MDA-MB-468 breast. Briefly: NCI-60 one-dose screen, 48 h (100 = growth as untreated, 0 = no growth, -100 = all killed). The conditions noted are these: 10 µM unless noted.

Compounds without any hit were thinned out: in the full panel of roughly 83,000, 20% have a hit.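 Negative percent growth values reflect cell death: -40 means 40% of the cells present at the start died, and -100 means all died.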 Values without a mark were called inactive. The source made the active and inactive calls. Rule for the calls: active = growth percent below 10; inactive = the rest.

As to `C[C@@]12CC=C3c4nc(Nc5cccc(O)c5)sc4CC[C@]3(C)[C@H]1CC[C@]1(C)C(=O)CC[C@@H]21`, the growth is 32.2%.

Take `CC[C@H](C)[C@H](NC(=O)[C@H]1CCCCN1C)C(=O)N(C)[C@H](CCc1nc(C(=O)N[C@@H](Cc2ccccc2)C[C@H](C)C(=O)OC)cs1)C(C)C`: the growth was 35%.

In the case of `c1cnc2[nH]cc(-c3csc(-c4cn(CCCCN5CCOCC5)c5ccccc45)n3)c2c1`, the growth is 35.1%.

For the molecule `N#CC1C(C#N)C2CCC1C1C2N1c1ccccc1` (configuration not stated), the growth was 102%.

For `C/C=C(\C)C(=O)O[C@@H]1C(O)[C@H]2OC(COC(=O)CCC(=O)CCCCCC[C@H](CCCCC)O[C@@H]3OC(C)[C@H](OC(C)=O)C(O)[C@H]3O2)[C@H]1OC(=O)/C=C/c1ccccc1` (some centres not stated), the growth is -8.84% (active).

On to `Cn1cc(-c2csc(-c3cn(CCCCN4CCCCC4)c4ccccc34)n2)c2cccnc21`, for which the growth was -26.9% (active).

Regarding `COc1ccc(OC)c(/C=C/[N+](=O)[O-])c1`, the growth was -59.3% (active).

Turning to `Clc1ccc(COC(Cn2ccnc2)c2ccc(Cl)cc2Cl)cc1` (configuration not stated), the growth is 39.7%.

`CC1(C)CC2(CC(C)(C)c3cc(O)c(O)cc32)c2cc(O)c(O)cc21`: the growth was 83.1%.

Take `O=[N+]([O-])c1cc([N+](=O)[O-])c(Nn2c3ccccc3c3ccccc32)c([N+](=O)[O-])c1`: the growth is -8.42% (active).

Turning to `N#CC(C#N)=Cc1cccc(F)c1`, the growth is 109%.

For `COc1ccc(C2SCC(=O)Nc3c2c(C)nn3-c2nc3ccc(C)cc3s2)cc1O` (configuration not stated), the growth is 23.4%.

The record behind these values is PubChem BioAssay (NCI).
